HT1080NT lethal: qHTS for induction of synthetic lethality in tumor cells producing 2HG: qHTS for the HT-1080-NT fibrosarcoma cell line. 1.6% of 360,000 active. HT-1080-NT fibrosarcoma viability, CellTiter-Glo ATP luminescence, 48 h. Potency, µM (top dose mostly 46.1 µM), without a hit: at the top dose activity, negative = less viability, usual class: cytotoxic. AID 686970, 2013;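 note: NT is the 2HG producing partner of a matched IDH1 knockdown line; potency is the fitted concentration of half-maximal effect; 0% = DMSO-treated cells and -100% = media-only wells without cells; nearly all actives have a fitted effect of over 55% in size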
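Read-out is CellTiter-Glo luminescence after 10 minutes at room temperature, following 48 hours' compound treatment of HT-1080-NT cells (750 cells/well, RPMI, 5% FBS, 37 degrees C).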
TDP1 cell CPT: qHTS for Inhibitors of human tyrosyl-DNA phosphodiesterase 1 (TDP1): qHTS in cells in presence of CPT; chicken DT40 Tdp1-/-;hTDP1 cells + 20 nM CPT, ATP luminescence, 48 h; Potency, µM (series often up to 46.2 µM), for the others: at the top dose activity change, negative = growth inhibition, actives largely listed as inhibitors; 12% of 420,000 active; note: potency is the fitted concentration of half-maximal effect; nearly all actives have a fitted effect of over 55% in size
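Chicken DT40 Tdp1-/- cells stably complemented with human TDP1 were seeded at 400 cells/well in medium containing 20 nM camptothecin, exposed to pin-transferred compounds, and grown at 37 °C for at least 48 hr. Viability was read as ATP luminescence.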
TDP1 cell noCPT: qHTS for Inhibitors of human tyrosyl-DNA phosphodiesterase 1 (TDP1): qHTS in cells in absence of CPT; 15% of 420,000 active; Potency, µM (series often up to 46.2 µM), inactives show at the highest dose activity change, negative = growth inhibition, hits mostly inhibitors; DT40 Tdp1-/- hTDP1 cells, no CPT, ATP luminescence, 48 h; note: potency is the fitted concentration of half-maximal effect; nearly all actives have a fitted effect of over 55% in size
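Growth kinetics read by CellTiter-Glo luminescence after ≥48 hr at 37 °C. Cells: DT40 Tdp1-/- stably carrying human TDP1, 400 per well, compound exposure in the absence of CPT (DMSO vehicle).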
HT1080 IDH1KD tx: qHTS for induction of synthetic lethality in tumor cells producing 2HG: qHTS for the HT-1080-IDH1KD cell line | 2% of 360,000 active | AID 686971, 2013 | HT-1080 IDH1 knockdown viability, ATP luminescence, 48 h | Potency, µM (titrated, usually from 46.1 µM), for inactives: at the top dose activity, negative = toxicity, hits mostly cytotoxic;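 note: potency is the fitted concentration of half-maximal effect; 0% = DMSO wells and -100% = cell-free medium wells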
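CellTiter-Glo luminescence after 48 h compound exposure at 37 degrees C of IDH1-knockdown HT-1080 cells in 5% FBS RPMI. %Activity scaled between DMSO wells and cell-free media wells, with curves fitted and assigned curve classes.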
uPA surface inh: qHTS for Inhibitors of Cell Surface uPA Generation; cell surface uPA generation assay, qHTS; Potency, µM (doses to about 38.3 µM), for the others: at the highest dose activity change, negative = inhibition, actives largely listed as inhibitors; 0.31% of 330,000 active; active = well fitted inhibition curve with a large enough effect; inconclusive = small, poorly fitted or top-dose-only effect; inactive = no such curve, though single readings can be large or run the other way; tested in mouse RAW 264.7 cells; note: potency is the fitted concentration of half-maximal effect; nearly all actives have a fitted effect of over 55% in size
IL1B secr inh: qHTS for Inhibitors of Inflammasome Signaling: IL-1-beta AlphaLISA Primary Screen | THP-1 LPS/ATP IL-1B secretion, AlphaLISA, 16 h; stronger effect = lower value | activity change, % at 57.5 µM | 4.7% of 360,000 active; in the data active = activity change below about -50%; inconclusive = mostly about -30% to -49%
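THP-1 cells pretreated 1 hr with compounds (up to 57.5 uM final), then stimulated with LPS (250 ng/mL final) plus ATP (1.25 mM final); secreted IL-1B measured by AlphaLISA after 16 hr, decreased signal indicating inhibition.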
Active calls of the source: *; ? = inconclusive; nt = no result given. Rows were chosen to be rich in hits. Some 19% of all compounds tested hit in one or more screens of this group. Unless noted, calls come from the whole dose curve; as a rule, active = well fitted curve in the direction sought with a large enough effect; inconclusive = small, poorly fitted or top-dose-only effect, or another doubt; inactive = no such curve, though single readings can be large; an effect the other way counts as inactive or inconclusive. Unless noted, % is set by controls: 0 for no effect and ±100 for the full control effect.

SMILES	HT1080NT lethal	TDP1 cell CPT	TDP1 cell noCPT	HT1080 IDH1KD tx	uPA surface inh	IL1B secr inh
Cc1cc(=O)[nH]c(SCC(=O)N2C(C)CCCC2C)n1 (configuration not stated)	-7%	-14%	-5%	-2%	-6%	22
O=C(CSc1nc2c(c(=O)[nH]1)CCC2)Nc1cccc(O)c1	nt	-26%	-18%	nt	nt	nt
CCC(=O)Nc1ccc2nc(SCCOc3ccc(C)cc3OC)sc2c1	nt	?	15µM*	nt	nt	nt
Cc1ccc(C)c(Cn2nnc(C(=O)NCc3ccccc3)c2N)c1	nt	-16%	?	nt	nt	nt
Cc1nc2c(C(=O)N3CCN(c4ccccn4)CC3)cnn2c(C)c1Cc1cccc(Cl)c1	?	?	23µM*	?	8%	13
Cc1nn(C)c(C(=O)N/N=C/c2ccc(-c3ccccc3)cc2)c1Cl	-3%	-23%	-14%	-3%	-6%	5
CCc1nc2ccc(C(=O)N(C)Cc3ccco3)cn2c1N(CC)C(=O)NCCc1ccccc1	19%	-28%	?	8%	nt	9
CCOC(=O)C1=C[C@@H](C)N(S(=O)(=O)c2ccc(C)cc2)[C@H]1c1ccccc1	-3%	?	?	-7%	nt	1
CSc1ccccc1OCc1cc(C(=O)NC(C)Cc2cccc(C)n2)no1 (configuration not stated)	-3%	16µM*	13µM*	-8%	5%	-57*
CCc1nc2ccc(C(=O)N3CCN(C(C)=O)CC3)cn2c1N(CC)C(=O)NCCc1ccccc1	0%	-8%	-12%	18%	nt	-14
CC(C)c1onc(C(=O)N2CCN(C(c3ccccc3)c3ccccc3)CC2)c1[N+](=O)[O-]	-3%	?	?	-5%	3.2µM*	nt
Fc1ccc(-n2ncc3c(NC4CCCCCC4)ncnc32)cc1	nt	23µM*	23µM*	nt	nt	nt
CCOC(=O)Cc1csc(NC(=O)CCS(=O)(=O)Cc2ccccc2)n1	?	?	-26%	10µM*	-8%	2
Cc1ccsc1C(=O)N1CCCC(C)(C(=O)NS(=O)(=O)C2CC2)C1 (configuration not stated)	0%	-55%	?	0%	nt	20
COc1ccccc1N1CCN(S(=O)(=O)c2c(C)sc3ncn(CC(=O)Nc4ccccc4F)c(=O)c23)CC1	nt	1%	-3%	nt	nt	nt
COc1ccc(-c2cn3c(n2)sc2cc(C(=O)NCc4ccccc4OC)ccc23)cc1	nt	-8%	?	nt	nt	nt
COc1ccc(/C=C/C(=O)N(Cc2ccccc2)c2ccccn2)cc1OC	13%	-2%	-8%	-1%	-2%	3
Cc1ccn2c(=O)cc(COc3cccc(NC(=O)Nc4cccc(Cl)c4C)c3)nc2c1	nt	?	23µM*	nt	nt	nt
NS(=O)(=O)c1ccc(CCNC(=O)Cn2c(=O)c3cccn3c3ccc(F)cc32)cc1	nt	9%	-15%	nt	nt	nt
COc1ccc(CN2CCN(Cc3c[nH]c4ccccc34)CC2)c(OC)c1	-12%	-83%	0.29µM*	-18%	nt	-29
Clc1ccc2[nH]cc(-c3nnnn3-c3ccccc3)c2c1	?	21µM*	?	?	-4%	-1
CC(C)N1CCCC(C)(C(=O)Nc2cccc(Oc3ccccc3)c2)C1 (configuration not stated)	0%	?	13µM*	18%	nt	-17
O=C(O)CC1S/C(=N/N=C/c2ccc([N+](=O)[O-])cc2)N(c2ccc(O)cc2)C1=O (configuration not stated)	4%	8%	-15%	12%	3%	11
COc1ccc(-n2nnnc2C(c2cccc(OC)c2OC)N2CCN(C/C=C/c3ccccc3)CC2)cc1 (configuration not stated)	?	23µM*	18µM*	?	nt	?
NC(=O)N/N=C/c1ccccc1OCc1cccc2ccccc12	-6%	-1%	-28%	-3%	6%	19
SMILES	HT1080NT lethal	TDP1 cell CPT	TDP1 cell noCPT	HT1080 IDH1KD tx	uPA surface inh	IL1B secr inh
O=[N+]([O-])c1cc([N+](=O)[O-])c2nonc2c1Nc1ccccc1O	-18%	?	?	-26%	5.6µM*	0
O=C(NCc1ccco1)C(Cc1ccccc1)N1C(=O)c2ccccc2C1=O (configuration not stated)	20%	21µM*	-20%	17%	-4%	25
Cc1cccc(NC(=O)Cn2nnc3ccccc32)c1	-1%	0%	-26%	-5%	-1%	9
O=c1c(-c2ccccc2)nc2ccccc2n1C(c1ccccn1)c1nc2ccccc2[nH]1 (configuration not stated)	-28%	?	9.2µM*	-12%	nt	-2
COC(=O)c1scc(-c2ccc(C)cc2)c1S(=O)(=O)Nc1cc(C)ccc1OC	nt	?	23µM*	nt	nt	nt
CC(=O)Oc1ccc2c(c1)OC(c1ccccc1)CC21CC(C)(C)NC(=S)N1 (configuration not stated)	-6%	16µM*	12µM*	-7%	-5%	2
OC(c1ccc(CN2CCCCC2)cc1)c1ncc(-c2ccccc2F)[nH]1 (configuration not stated)	-13%	2%	-9%	-5%	nt	-3
Cc1ccc(C)c(OCc2nc3ccc(S(=O)(=O)Nc4c(C)n(C)n(-c5ccccc5)c4=O)cc3[nH]2)c1	-3%	-2%	?	-22%	-1%	-25
O=C(CCCCn1c(=O)[nH]c2ccsc2c1=O)N1CCN(c2cccc(Cl)c2)CC1	nt	16µM*	13µM*	nt	nt	nt
Cc1coc2c1C(=O)C(=O)c1c-2ccc2c1CCCC2(C)C	-17%	0.82µM*	1.3µM*	-17%	-30%	31
Cc1ccc(Nc2nc(N/N=C/c3c[nH]c4ccccc34)nc(N3CCOCC3)n2)cc1	?	21µM*	8.2µM*	?	-2%	-67*
CCOC(=O)c1c(NC(=O)c2ccc(S(=O)(=O)N(C)C)cc2)sc2c1CCN(C)C2	nt	23µM*	16µM*	nt	nt	nt
Cc1ccc(OCc2cc(=O)n3c4c(sc3n2)CCCC4)cc1C	nt	3%	-4%	nt	nt	nt
CCC[C@H]1CN(Cc2ccccc2)C(=O)[C@@H]1CC(=O)NC	7%	9%	-16%	7%	nt	-9
C[C@H](CO)N1C[C@H](C)[C@@H](CN(C)S(=O)(=O)c2ccc(F)cc2)Oc2c(NC(=O)CCC(F)(F)F)cccc2C1=O	16%	?	-1%	6%	5%	?
CN(C)c1nc(OCCNC(=O)COc2ccc(Cl)cc2Cl)nc(N(C)C)n1	0%	7.3µM*	8.2µM*	6%	1%	13
Cc1cc2c(cc1S(=O)(=O)N(CCN(C)C)Cc1ccco1)OCC(=O)N2	nt	-15%	-18%	nt	nt	nt
CC(C)c1ccc(OCC(=O)NNC(=O)c2cnccn2)cc1	-2%	?	?	5%	2%	nt

Assay outcomes from PubChem BioAssay.
